# Measured values as given in the supplement of paper PMC8728848.
# About 410 targets per protein were measured; listed, in parts, are those with the strongest signals and a random draw of the rest.
# B1: Epa1-NP-mutant-E227G (Candida glabrata), Q6VBJ0 (protein)
# chain: MILNPALFLNKCVCIYTTLILLLLTNGGYATSSNDISLASKDPTTFPLGCSPDITTPKKGLSMELYSYDFRKKGSYPCWDAAYLDPNYPRTGYKSHRLLAKVDGVTGNINFYYHATKGCTPQLGHLPASYNYPKPLTMTNFTMLLYGYFRPKVTGFHTFTISADDLLFVNFGAGNAFDCCRRDSSADHFGNYQAYAIWGSKTAKDELTVHLDAGVYYPIRLFYNNRGYDGALSFTFKTESNENTVSDFSEYFFSLDDTEEGCPGLISYDSSCASVKTSKIIGIDYHTETPNENLVPITKTIYHLGIPCTGTTTTPLCGSGFYDPLANKCVTINTSSTSSVTKTTSHTTSKEVSFHSSISSQKTLIPKSIPSPYGPIKSQSIPTEMETSSEISSSEYAFSDVISTPSHSPYTKKHSSLNSSSYTSTVIHSLTSYSISQGIFSTSLSEQNITSKSSTDKFSTATSMSNNITQSSIIISQFSTNNENYTTTSMHTSSDKISTETLNNSISTTTSILFSNSSTILKNNTTIISSDKDTHYHPVNPTIVCSTNKTEIICASITQPSISNSNNHWSSSVLKFNSTTVRSTLPSSAGSNETSINVPFSSSTESNTSTSSTSTSNSKMVRSTLPSSAGSNETSISVPFSSSTESNTSTSSTSTSNSKMVRSTLPSSAGSNETSINVPFSSSTESNTSTSSTSTSNSKTVRSTPFSSAGIIMTSLSQRNNKSASSYASSNSKCYNTADSCRKVHSTPSYLLTSSYTSEGVDYDCSLVSTKLKINDTNCVNNKHTTKSCLKTSVTTTIPTLEIKTARKSSSNTIGLHSYPTSSPNKSISSAPIIGYISSFKTIKTASPSYQTSDLTTITTITSLNNPGSTAVENTHESNDKSRKTSSNDISSKHSVIKETKDAVESSNKSHQTNTLKCSSIIIASSSHNSYESLGGTTLTLTLSKVYSPQNNDTLPFLEISEVNPSRTVLPESSKMMQYLTSTEERNKTARNTIATNIVSISTFHFEGEGNAIRMGYTQLLLMLIGIIVMNIGT
# Columns and labels:
# Assay in all cases: glycan array binding signal (z-score within array); higher = stronger binding
# Conditions in all cases: glycan notation: IUPAC condensed, linker removed; mutation: E227G
# [1] = target: Fuc(a1-2)Gal(b1-3)GalNAc(a1-3)[Fuc(a1-2)]Gal(b1-4)Glc
# Method in brief: (§1)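 Arrays were curated from the Consortium for Functional Glycomics database, 3228 in total, and kept only where the protein sequence was available. Binding is expressed as a within-array Z-score. This score was averaged across arrays of the same protein sequence at different concentrations or buffers and across linkers, and negative values can be read as non-binding.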
# [2] = target: Fuc(a1-2)Gal(b1-3)GlcNAc(b1-3)[Gal(b1-4)GlcNAc(b1-6)]Gal(b1-4)Glc
# Method in brief: as §1
# [3] = target: Fuc(a1-2)Gal(b1-3)[Fuc(a1-4)]GlcNAc(b1-2)Man(a1-3)[Fuc(a1-2)Gal(b1-3)[Fuc(a1-4)]GlcNAc(b1-2)Man(a1-3)]Man(b1-4)GlcNAc(b1-4)GlcNAc
# Method in brief: as §1
# Fuc(a1-2)Gal(b1-4)Glc = target: Fuc(a1-2)Gal(b1-4)Glc
# Method in brief: as §1
# [4] = target: Fuc(a1-2)Gal(b1-4)GlcNAc(b1-2)Man
# Method in brief: as §1
# [5] = target: Fuc(a1-2)Gal(b1-4)[Fuc(a1-3)]GlcNAc(b1-2)Man(a1-3)[Fuc(a1-2)Gal(b1-4)[Fuc(a1-3)]GlcNAc(b1-2)Man(a1-6)]Man(b1-4)GlcNAc(b1-4)[Fuc(a1-6)]GlcNAc
# Method in brief: as §1
# [6] = target: Fuc(a1-2)Gal(b1-4)[Fuc(a1-3)]GlcNAc(b1-3)GalNAc
# Method in brief: as §1
# Fuc(a1-2)[Gal(a1-3)]Gal = target: Fuc(a1-2)[Gal(a1-3)]Gal
# Method in brief: as §1
# [7] = target: Fuc(a1-2)[Gal(a1-3)]Gal(b1-4)GlcNAc(b1-2)Man(a1-3)[Fuc(a1-2)[Gal(a1-3)]Gal(b1-4)GlcNAc(b1-2)Man(a1-6)]Man(b1-4)GlcNAc(b1-4)[Fuc(a1-6)]GlcNAc
# Method in brief: as §1
# [8] = target: Fuc(a1-2)[Gal(a1-3)]Gal(b1-4)GlcNAc(b1-3)[Fuc(a1-2)[Gal(a1-3)]Gal(b1-4)GlcNAc(b1-6)]GalNAc
# Method in brief: as §1
# [9] = target: Fuc(a1-2)[GalNAc(a1-3)]Gal(b1-3)GalNAc(b1-3)Gal(a1-4)Gal(b1-4)Glc
# Method in brief: as §1
# [10] = target: Gal(a1-3)Gal(b1-3)GlcNAc(b1-2)Man(a1-3)[Gal(a1-3)Gal(b1-3)GlcNAc(b1-2)Man(a1-6)]Man(b1-4)GlcNAc(b1-4)GlcNAc
# Method in brief: as §1
# [11] = target: Gal(a1-4)Gal(b1-3)GlcNAc(b1-2)Man(a1-3)[Gal(a1-4)Gal(b1-3)GlcNAc(b1-2)Man(a1-6)]Man(b1-4)GlcNAc(b1-4)GlcNAc
# Method in brief: as §1
# Gal(b1-2)Gal = target: Gal(b1-2)Gal
# Method in brief: as §1
# Gal(b1-3)Gal(b1-4)GlcNAc = target: Gal(b1-3)Gal(b1-4)GlcNAc
# Method in brief: as §1
# Gal(b1-3)GalNAc = target: Gal(b1-3)GalNAc
# Method in brief: as §1
# [12] = target: Gal(b1-3)GalNAc(b1-4)Gal(b1-4)Glc
# Method in brief: as §1
# [13] = target: Gal(b1-3)GlcNAc(b1-2)Man(a1-3)[Gal(b1-3)GlcNAc(b1-2)Man(a1-6)]Man(b1-4)GlcNAc(b1-4)GlcNAc
# Method in brief: as §1
# [14] = target: Gal(b1-3)GlcNAc(b1-3)GalNAc
# Method in brief: as §1
# [15] = target: Gal(b1-3)GlcNAc(b1-6)Gal(b1-4)GlcNAc
# Method in brief: as §1
# Gal(b1-3)GlcNAc6S = target: Gal(b1-3)GlcNAc6S
# Method in brief: as §1
# [16] = target: Gal(b1-3)[Fuc(a1-4)]GlcNAc
# Method in brief: as §1
# [17] = target: Gal(b1-3)[Neu5Ac(a2-6)]GalNAc
# Method in brief: as §1
# Gal(b1-4)Glc6S = target: Gal(b1-4)Glc6S
# Method in brief: as §1
# [18] = target: Gal(b1-4)GlcNAc(b1-2)Man(a1-6)Man(b1-4)GlcNAc(b1-4)GlcNAc
# Method in brief: as §1
# [19] = target: Gal(b1-4)GlcNAc(b1-3)Gal(b1-4)GlcNAc(b1-2)Man(a1-3)[Gal(b1-4)GlcNAc(b1-3)Gal(b1-4)GlcNAc(b1-2)Man(a1-6)]Man(b1-4)GlcNAc(b1-4)[Fuc(a1-6)]GlcNAc
# Method in brief: as §1
# [20] = target: Gal(b1-4)GlcNAc(b1-3)Gal(b1-4)GlcNAc(b1-3)Gal(b1-4)GlcNAc(b1-3)Gal(b1-4)GlcNAc(b1-2)Man(a1-3)[Gal(b1-4)GlcNAc(b1-3)Gal(b1-4)GlcNAc(b1-3)Gal(b1-4)GlcNAc(b1-3)Gal(b1-4)GlcNAc(b1-2)Man(a1-6)]Man(b1-4)GlcNAc(b1-4)GlcNAc
# Method in brief: as §1
# Gal3S6S(b1-4)GlcNAc6S = target: Gal3S6S(b1-4)GlcNAc6S
# Method in brief: as §1
# Gal6S(b1-3)GlcNAc = target: Gal6S(b1-3)GlcNAc
# Method in brief: as §1
# Gal6S(b1-3)GlcNAc6S = target: Gal6S(b1-3)GlcNAc6S
# Method in brief: as §1
binder,measurement,setting,value
B1,glycan array binding signal (z-score),[1],-0.144
same,glycan array binding signal (z-score),[2],-0.113
same,glycan array binding signal (z-score),[3],-0.037
same,glycan array binding signal (z-score),Fuc(a1-2)Gal(b1-4)Glc,-0.104
same,glycan array binding signal (z-score),[4],-0.202
same,glycan array binding signal (z-score),[5],-0.014
same,glycan array binding signal (z-score),[6],0.012
same,glycan array binding signal (z-score),Fuc(a1-2)[Gal(a1-3)]Gal,-0.147
same,glycan array binding signal (z-score),[7],-0.133
same,glycan array binding signal (z-score),[8],-0.138
same,glycan array binding signal (z-score),[9],-0.175
same,glycan array binding signal (z-score),[10],0.258
same,glycan array binding signal (z-score),[11],-0.089
same,glycan array binding signal (z-score),Gal(b1-2)Gal,-0.17
same,glycan array binding signal (z-score),Gal(b1-3)Gal(b1-4)GlcNAc,1.84
same,glycan array binding signal (z-score),Gal(b1-3)GalNAc,1.39
same,glycan array binding signal (z-score),[12],4.13
same,glycan array binding signal (z-score),[13],1.06
same,glycan array binding signal (z-score),[14],-0.236
same,glycan array binding signal (z-score),[15],4.84
same,glycan array binding signal (z-score),Gal(b1-3)GlcNAc6S,2.52
same,glycan array binding signal (z-score),[16],-0.184
same,glycan array binding signal (z-score),[17],1.35
same,glycan array binding signal (z-score),Gal(b1-4)Glc6S,7.04
same,glycan array binding signal (z-score),[18],-0.117
same,glycan array binding signal (z-score),[19],0.016
same,glycan array binding signal (z-score),[20],-0.21
same,glycan array binding signal (z-score),Gal3S6S(b1-4)GlcNAc6S,0.516
same,glycan array binding signal (z-score),Gal6S(b1-3)GlcNAc,0.07
same,glycan array binding signal (z-score),Gal6S(b1-3)GlcNAc6S,3.58
